HT1080 IDH1KD tx = kills HT-1080 cells with IDH1 knockdown; HT-1080 IDH1 knockdown viability, ATP luminescence, 48 h; Potency, µM (series often up to 46.1 µM), for the others: at the highest dose activity, negative = toxicity, hits mostly cytotoxic; 360,000 tested, 2% active;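 also: 0% = DMSO wells and -100% = cell-free medium wells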
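Assay cells: HT-1080 with IDH1 knockdown, 750 per well, RPMI/5% FBS. Exposure: 48 h at 37 °C following 2 h pre-incubation. Read: CellTiter-Glo luminescence; fitted concentration-response, curve class assigned.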
DT40 TDP1 CPT = DT40-hTDP1 cell growth loss with CPT; chicken DT40 Tdp1-/-;hTDP1 cells + 20 nM CPT, ATP luminescence, 48 h; Potency, µM (titrated, usually from 46.2 µM), for inactives: top-dose activity change, negative = growth inhibition, most hits filed as inhibitors; 420,000 tested, 12% active; also: nearly all actives have a fitted effect of over 55% in size
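Chicken DT40 Tdp1-/- cells stably complemented with human TDP1 were seeded at 400 cells/well in medium containing 20 nM camptothecin, exposed to pin-transferred compounds, and grown at 37 °C for at least 48 hr. Viability was read as ATP luminescence.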
DT40 TDP1 no CPT = qHTS for Inhibitors of human tyrosyl-DNA phosphodiesterase 1 (TDP1): qHTS in cells in absence of CPT | DT40 Tdp1-/- hTDP1 cells, no CPT, ATP luminescence, 48 h | Potency, µM (doses to about 46.2 µM), for the others: at the highest dose activity change, negative = growth inhibition, usual class: inhibitors | 420,000 tested, 15% active | AID 686978, 2013; also: nearly all actives have a fitted effect of over 55% in size
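Chicken DT40 Tdp1-/- cells stably complemented with human TDP1 were seeded at 400 cells/well with DMSO in place of 20 nM camptothecin. After compound pinning, cells grew at least 48 hr at 37 °C; viability read by CellTiter-Glo luminescence.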
KB-V1 cytotox = KB-V1 MDR subline cytotoxicity; 400,000 tested, 3.4% active; KB-V1 MDR cells viability, CellTiter-Glo, 72 h; Potency, µM (series often up to 46.1 µM), most hits filed as cytotoxic; AID 1347076; also: nearly all actives have a fitted effect of over 60% in size
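Cells of the MDR subline KB-V1 are plated, dosed with compound at multiple concentrations, and incubated 72 h at 37 degrees C; CellTiter-Glo is then added and luminescence read after 10 min.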
HT1080-NT tox = kills 2HG-producing HT-1080-NT fibrosarcoma cells. HT-1080-NT fibrosarcoma viability, CellTiter-Glo ATP luminescence, 48 h. Potency, µM (highest dose often 46.1 µM), inactives show at the highest dose activity, negative = less viability, most hits filed as cytotoxic. 360,000 tested, 1.6% active;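 also: NT is the 2HG producing partner of a matched IDH1 knockdown line; 0% = DMSO-treated cells and -100% = media-only wells without cells; nearly all actives have a fitted effect of over 55% in size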
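Luminescent CellTiter-Glo readout after 48 hours of compound exposure at 37 degrees C defined viability of HT-1080-NT cells. Activity was normalized to DMSO wells and cell-free media wells; concentration-response curves were fitted and assigned curve classes.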
KB-3-1 tox = kills parental KB-3-1 adenocarcinoma cells. 400,000 tested, 1.4% active. AID 1347075. Potency, µM (titrated, usually from 46.1 µM), actives largely listed as cytotoxic. KB-3-1 viability, CellTiter-Glo ATP luminescence, 72 h; also: nearly all actives have a fitted effect of over 60% in size
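72 h, 37 °C compound treatment of KB-3-1 parental cells; CellTiter-Glo added, 10 min, luminescence read. Data corrected against DMSO-only plates and normalized before curve fitting.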
* hit, by the source's call; i = inactive; ? = inconclusive; . = not tested or not shown; ! = repeats disagree; [ ] = another dose, or the depositor's remark. This is a sample that favours compounds with a hit; in the whole collection about 19% have one here. Calls follow the shape of the dose curve; as a rule, active = well fitted curve in the direction sought with a large enough effect; inconclusive = small, poorly fitted or top-dose-only effect, or another doubt; inactive = no such curve, though single readings can be large; an effect the other way counts as inactive or inconclusive. Unless noted, % is scaled to controls: 0 for no effect and ±100 for the full control effect; potency is read from the fitted curve at half-maximal effect.

SMILES	HT1080 IDH1KD tx	DT40 TDP1 CPT	DT40 TDP1 no CPT	KB-V1 cytotox	HT1080-NT tox	KB-3-1 tox
Cc1ccnc2c1NC(=O)c1cccnc1N2C1CC1	?	6.5µM*!	8.2µM*!	i	-12%	i
Cc1cc2c(cc1C)NP(=S)(c1ccccc1)N2	?	-10%	-17%	i	-30%	i
O=c1[nH]c2ccccc2n1C1CCN(Cc2ccc(-c3nc4ccc(F)cc4nc3-c3ccccc3)cc2)CC1	?	4.1µM*	6.5µM*	?	21µM*	?
CCC1Nc2ncnc(N3CCN(c4ccccn4)CC3)c2N(Cc2ccc(Br)cc2)C1=O (stereo unspecified)	-20%	?	?	i	-19%	?
CCC(=NCCN1CCCCC1)c1c(O)n(C)c(=O)n(C)c1=O	3%	-21%	-1%	i	7%	i
O=C(Nc1ccc2ccccc2c1)N1C[C@H]2C[C@@H](C1)c1cccc(=O)n1C2	-1%	-8%	23%	i	-2%	i
COC(=O)C1=C(c2ccc(F)cc2F)C[C@@H]2CC[C@H]1N2C(=O)NC1Cc2ccccc2C1	-11%	?	?	i	3%	i
O=Cc1cn(CCCOc2ccccc2)c2ccccc12	-10%	?	?	i	-1%	i
C[N+](C)(C)CCOC(=O)C(O)(c1ccccc1)c1ccccc1	.	-5%	-1%	.	.	.
CC12Cc3cn[nH]c3C=C1CCC1C2CCC2(C)C1CCC2(C)O (stereo unspecified)	-17%	?	?	?	-10%	i
COC(=O)C1=C(c2ccc(F)cc2OCc2ccccc2)C[C@@H]2CC[C@H]1N2C(=O)NC1CCCCC1	-20%	?	?	?	0%	?
C=CCN1C(=O)/C(=C/c2ccc(N3CCOCC3)o2)C(=O)NC1=S	9%	-10%	-23%	i	12%	i
CC1=NCCc2c1[nH]c1cc(O)ccc21	-12%	?	27µM*!	i	18%	i
CC(C)NC1C2CCC(CC2)C1(O)c1ccc(Cl)c(Cl)c1 (stereo unspecified)	?	?	?	i	-24%	i
COc1ccc(OCC#CCN2CCNCC2)cc1	1%	-6%	4%	i	-3%	i
CCCOP(=O)(OCCC)c1nc(-c2ccccc2)oc1NCc1ccccc1	?	23µM*	?	?	-20%	i
c1cc2c(cc1-c1ccc3c(c1)OCO3)CNCc1cnnn1-2	11%	?	?	i	21%	i
COc1cccc(-c2nn(CCC#N)cc2C(=O)Nc2ccccc2Cl)c1	-17%	?	?	?	-14%	?
CCOc1cc2c(cc1OCC)-n1cccc1C(c1cc(OC)ccc1F)NC2 (stereo unspecified)	-12%	18µM*	16µM*	i	-16%	i
Clc1cccc(Cl)c1CN1CCN(c2ccccc2)CC1	-5%	?	-20%	i	1%	i
CC(C)OC(=O)OCOP(=O)(CO[C@H](C)Cn1cnc2c(N)ncnc21)OCOC(=O)OC(C)C	.	8.4µM*!	11µM*!	.	.	.
CNCC(O)c1ccc(OC(=O)C(C)(C)C)c(OC(=O)C(C)(C)C)c1 (stereo unspecified)	-13%	9µM*!	?	i	-6%	i
CCOc1cc2c(cc1OCC)-n1cccc1C(c1cccc(F)c1)NC2 (stereo unspecified)	-21%	21µM*	?	i	-23%	i
CC(=O)OC(C)(C)/C=C/C(=O)C(C)(O)C1C(O)CC2(C)C3CC=C4C(CC(O)C(=O)C4(C)C)C3(C)C(=O)CC12C (stereo unspecified)	0.046µM*	0.026µM*	0.016µM*	0.46µM*	0.12µM*	0.16µM*
COc1ccc(CNC(=O)c2cnn3c(C)c(Cc4ccc(F)cc4)c(C)nc23)cc1	.	16µM*	15µM*	i	.	i
SMILES	HT1080 IDH1KD tx	DT40 TDP1 CPT	DT40 TDP1 no CPT	KB-V1 cytotox	HT1080-NT tox	KB-3-1 tox
CCCCn1nnnc1C(C1CC1)N1CCC(n2c(=O)[nH]c3ccccc32)CC1 (stereo unspecified)	8%	?	?	?	-3%	i
COc1ccc(-c2coc3c(C(=O)Nc4cc(OC)c(OC)c(OC)c4)cccc23)c(C)c1	?	4.1µM*	3.7µM*	13µM*	?	?
CC(=O)C(Sc1ncnc2c1nnn2-c1ccc(F)cc1)C(=O)N(C)C (stereo unspecified)	16%	21µM*	21µM*	i	17%	i
CC(C)(C#CC(=O)O)OOC(c1ccccc1)(c1ccccc1)c1ccccc1	2%	-2%	-14%	i	-13%	i
CC(O)(CS(=O)(=O)c1ccc(F)cc1)C(=O)Nc1ccc(C#N)c(C(F)(F)F)c1 (stereo unspecified)	.	15µM*	11µM*	.	.	.
Brc1ccc2c(c1)C(OC1CN3CCC1CC3)c1ccccc1CS2 (stereo unspecified)	?	13µM*	5.2µM*	?	-29%	?
O=C1NC(=O)C(=Cc2ccc3ccccc3c2)C(=O)N1	1%	7%	-2%	i	2%	i
COc1ccc(NC2=CC(=O)CC(c3ccccc3)C2)c(OC)c1 (stereo unspecified)	2.5µM*	4.1µM*	3.3µM*	2.6µM*	3.5µM*	?

Bioassay records (PubChem)
